This passage reports growth results from PubChem BioAssay (NCI).

This is part of a sample that, as a whole, favours compounds with a hit. Of some 83,000 tested, about 20% had one in any assay.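 Cells were grown in 96-well plates and exposed to the test compound at a single concentration for 48 hours; results are reported as percent growth, with values below 10 considered active.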 Unmarked numbers belong to inactive results. Calls of active or inactive are those of the source.

Test systems include NCI-H23 lung; NCI-H226 lung; NCI-H322M lung; HOP-62 NSCLC; NCI-H460 lung; HOP-92 NSCLC; NCI-H522 lung; A549/ATCC NSCLC; 786-0 renal; COLO 205 colon.
What all share (experiment): NCI-60 one-dose screen, 48 h (100 = growth as untreated, 0 = no growth, -100 = all killed)
What all share (conditions): 10 µM unless noted

In the case of `CN1C(=O)C(O)(CC(=O)c2cc3ccccc3oc2=O)c2ccccc21` (stereo not given), the growth is 93.3% with NCI-H23 lung; 81% in the assay with NCI-H226 lung; 103% in the assay with NCI-H322M lung; 97% in the assay with HOP-62 NSCLC; 114% with NCI-H460 lung; 110% in the assay with HOP-92 NSCLC. Also, the growth in the assay on NCI-H522 lung is 92.7%; in the assay with A549/ATCC NSCLC, 111%; in the assay on 786-0 renal it was 105%; with COLO 205 colon, 114%.
With `O=C(CSc1nnc(-c2ccc(-c3nc4ccc(Cl)cc4[nH]3)cc2)o1)Nc1ccc(Br)cc1`, the growth in the assay with NCI-H23 lung is -34.7% (active); with NCI-H226 lung it was -46.9% (active); with NCI-H322M lung it was 9.95% (active); with HOP-62 NSCLC it was -31.1% (active); in the assay on NCI-H460 lung it was -72.3% (active); in the assay on HOP-92 NSCLC it was -7.8% (active). Further, the growth in the assay on NCI-H522 lung is -23.3% (active); in the assay with A549/ATCC NSCLC, -38.9% (active); in the assay with 786-0 renal, -44.1% (active); in the assay on COLO 205 colon, 94.1%.
Turning to `O=CNc1ccc(-n2cnc3cc(-c4ccc(O)cc4)ccc32)cc1`, the growth in the assay on NCI-H23 lung is 86.5%; in the assay with NCI-H226 lung, 83.5%; with NCI-H322M lung, 91.1%; in the assay on HOP-62 NSCLC, 85.6%; with NCI-H460 lung, 87.4%; in the assay on HOP-92 NSCLC, 96.5%. Also, the growth with NCI-H522 lung is 82.1%; in the assay with A549/ATCC NSCLC, 86.9%; in the assay on 786-0 renal, 101%; in the assay on COLO 205 colon it was 136%.
For the compound `O=C(COc1ccc(/C=C2/C(=O)Nc3ccc(Cl)cc32)cc1)Nc1ccc(Br)cc1`, the growth in the assay on NCI-H23 lung was -53.6% (active); with NCI-H226 lung, -48.5% (active); with NCI-H322M lung it was 0.856% (active); with HOP-62 NSCLC, -72.6% (active); in the assay on NCI-H460 lung, -31.6% (active); in the assay with HOP-92 NSCLC, -48.4% (active). Further, the growth in the assay with NCI-H522 lung is -35% (active); with A549/ATCC NSCLC, -66.2% (active); in the assay with 786-0 renal, -78.9% (active); with COLO 205 colon, 2.47% (active).
As to `Cc1[nH]nc2ccc3nc(-c4cnn(CCO)c4)c4c(c3c12)CCCC4`, the growth is 52.7% in the assay on NCI-H23 lung; 28.6% in the assay with NCI-H226 lung; 53.8% with NCI-H322M lung; 65.6% in the assay on HOP-62 NSCLC; 26.6% in the assay on NCI-H460 lung; 35.9% in the assay on HOP-92 NSCLC. Further, the growth in the assay on NCI-H522 lung was 18.9%; in the assay on A549/ATCC NSCLC it was 49.3%; in the assay on 786-0 renal it was 38.7%; in the assay with COLO 205 colon it was 47.5%.
Take `Cc1ccccc1Nc1nnc(-c2c[nH]c3ccccc23)o1`: the growth was 28.1% in the assay on NCI-H23 lung; 43.9% in the assay with NCI-H226 lung; 38.2% in the assay on NCI-H322M lung; 24.8% in the assay with HOP-62 NSCLC; 20.1% in the assay on NCI-H460 lung; 29.1% with HOP-92 NSCLC. Further, the growth is -23.2% (active) in the assay with NCI-H522 lung, 40.3% in the assay on A549/ATCC NSCLC, 40% in the assay on 786-0 renal and -32.7% (active) in the assay on COLO 205 colon.
Regarding `COc1ccc2nc(NC(=O)c3ccc(N(C)C)cc3)sc2c1`, the growth is 66.2% in the assay on NCI-H23 lung; 56.9% in the assay on NCI-H226 lung; 64.7% in the assay with NCI-H322M lung; 92% in the assay on HOP-62 NSCLC; 65.9% with NCI-H460 lung; 112% with HOP-92 NSCLC. Moreover, the growth in the assay with NCI-H522 lung is 67.7%; in the assay with A549/ATCC NSCLC, 54.9%; in the assay on 786-0 renal, 85%; in the assay with COLO 205 colon it was 89.5%.
As for `COc1ccc(SC2c3cc(OC)ccc3Oc3nc(N)c(C#N)c(N)c32)cc1` (stereo not given), the growth in the assay with NCI-H23 lung was 85.6%; in the assay with NCI-H226 lung it was 87.1%; in the assay with NCI-H322M lung, 83.5%; in the assay with HOP-62 NSCLC, 68.2%; in the assay with NCI-H460 lung it was 74.3%; with HOP-92 NSCLC, 116%. The growth with NCI-H522 lung was 78.4%; with A549/ATCC NSCLC it was 95.8%; with 786-0 renal it was 74.8%; with COLO 205 colon, 101%.
As for `COC(=O)CSC1=C(C)C(=O)C(OC)=C(OC)C1=O`, the growth is 94.3% with NCI-H23 lung; 93.1% in the assay with NCI-H226 lung; 93.1% in the assay on NCI-H322M lung; 85.3% with HOP-62 NSCLC; 96.8% in the assay on NCI-H460 lung; 75.5% with HOP-92 NSCLC. Besides, the growth in the assay on NCI-H522 lung was 72.2%; in the assay with A549/ATCC NSCLC it was 90.4%; with 786-0 renal it was 99.9%; with COLO 205 colon, 102%.
Regarding `C/C(=N/O)c1ccc(NC(=O)CSc2nnc(-c3ccc4nc(-c5ccc(Cl)cc5)[nH]c4c3)o2)cc1`, the growth in the assay with NCI-H23 lung is -18.9% (active); in the assay with NCI-H226 lung, 110%; with NCI-H322M lung it was 55.8%; in the assay with HOP-62 NSCLC, 20.2%; with NCI-H460 lung, 12.2%; with HOP-92 NSCLC, 88.7%. For the same compound, the growth was -16.3% (active) in the assay with NCI-H522 lung, 31.8% with A549/ATCC NSCLC, -59.9% (active) in the assay with 786-0 renal and 122% with COLO 205 colon.
Turning to `Oc1ccc(Cl)c(Nc2nc(SCCN3CCOCC3)nc3c2cnn3CC(Cl)c2ccc(Br)cc2)c1` (stereo not given), the growth with NCI-H23 lung was 31.8%; in the assay with NCI-H226 lung it was 38.5%; in the assay on NCI-H322M lung, 92.8%; in the assay with HOP-62 NSCLC, 32.7%; in the assay with NCI-H460 lung, 10.1%; in the assay with HOP-92 NSCLC, -6.99% (active). Besides, the growth in the assay on NCI-H522 lung is 22.2%; in the assay with A549/ATCC NSCLC, 12%; in the assay with 786-0 renal it was 43.3%; in the assay on COLO 205 colon, 106%.
With `COc1ccc2[nH]c(O)c(N=Nc3nc(-c4ccc(Br)cc4)cs3)c2c1`, the growth in the assay with NCI-H23 lung is -6.52% (active); in the assay with NCI-H226 lung, -36.4% (active); in the assay with NCI-H322M lung, 28.2%; in the assay on HOP-62 NSCLC it was -10.1% (active); with NCI-H460 lung, -35.4% (active); with HOP-92 NSCLC, -34.4% (active). The growth in the assay with NCI-H522 lung is 19.1%; with A549/ATCC NSCLC, -41.3% (active); in the assay with 786-0 renal it was -81.3% (active); in the assay on COLO 205 colon, -13.2% (active).
As to `Nc1nnc(-c2cncc(Br)c2)c(-c2c[nH]c3ccc(Cl)cc23)n1`, the growth in the assay with NCI-H23 lung was 84.5%; in the assay with NCI-H226 lung, 74%; in the assay on NCI-H322M lung, 80.9%; with HOP-62 NSCLC, 91.9%; in the assay on NCI-H460 lung, 86.9%; with HOP-92 NSCLC it was 90.9%. Further, the growth in the assay with NCI-H522 lung is 68.1%; with A549/ATCC NSCLC it was 82.9%; in the assay on 786-0 renal, 73.9%; in the assay with COLO 205 colon it was 113%.
